In all, about 220,000 compounds went through this assay and about 8,200 (3.7%) were called active. The full list was thinned out, with actives kept by preference. Unmarked numbers belong to inactive results.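 Rule for the calls: active = compounds that reduced the stress-induced luciferase reporter signal by more than about 70% of percent inhibition (limit read from the data); inactive = the rest.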
Test: inhibitors of CHOP promoter induction, primary screen, cell-based, unfolded protein response, luciferase reporter (AID 2732);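 note: 0% = tunicamycin plus vehicle and 100% = wells without tunicamycin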
Details: CHO-K1 CHOP-promoter luciferase, tunicamycin-induced, 15-18 h; at 10 µM; hits give high values

Point of comparison: `O=C(Nc1nnc(SCc2c(Cl)cccc2Cl)s1)c1cccc([N+](=O)[O-])c1`, inhibition 30.6%. Against it:
- Cc1nc(C(=O)Nc2ccc(Cl)cc2)sc1C1(C)CC(c2ccccc2)=NO1 (configuration not stated) — lower, 19.7%
- COc1ccc(CCNCC(O)Cn2ccc3ccccc32)cc1OC (configuration not stated) — lower, 7.33%
- CC(C)CCn1c(CN(C)Cc2ccccc2)nc2c1c(=O)n(C)c(=O)n2C — lower, 16%
- COCCn1c(CN(Cc2ccccc2)Cc2ccccc2)nc2c1c(=O)n(C)c(=O)n2C — higher, 63.3%
- S=C(NNC(=S)NC1CC2CCC1C2)NC1CC2C=CC1C2 (configuration not stated) — lower, 12.8%
- Cc1cc(C)nc(NC(=O)/C=C/c2ccc(Cl)cc2)n1 — lower, 8.16%
- CCCCOC(=O)c1[nH]c(C)c(C(=O)OC)c1C — lower, -2.34%
- Cn1c(S(=O)(=O)O)nc2ccccc21 — lower, 10.4%
- COc1ccccc1-c1c(C#N)c(N)nc2c1CCC2 — lower, -1.63%
- O=c1[nH]c2cccnc2n1-c1ccc([N+](=O)[O-])cc1 — lower, 16.2%
- OCC1(Cc2ccccc2C(F)(F)F)CCN(Cc2ccncc2)CC1 — lower, 1.13%
- CCC(=O)N1CCCc2ccccc21 — lower, -4.19%
- C=CCn1c(SCc2nnc(-c3ccccc3)o2)nnc1C(O)c1ccccc1 (configuration not stated) — lower, 14%
- OC(c1nnc(-c2ccccc2)o1)c1cccs1 (configuration not stated) — lower, -26.1%
- O=C1C2C3C=CC(C3)C2C(=O)N1c1ccc(S(=O)(=O)Nc2nccs2)cc1 (configuration not stated) — lower, 15.9%
- O=C(COC(=O)CCc1nc2ccccc2c(=O)[nH]1)Nc1ccc(N2CCOCC2)cc1 — lower, 12.7%
- CCOC(=O)Cn1c(N)c(C(=O)OC)sc1=S — lower, 25.2%
- CCOC(=O)c1sc(=S)n(-c2cccc(OC)c2)c1N — lower, 7.44%
- Fc1ccccc1/C=N/n1c(-c2cccnc2)n[nH]c1=S — lower, 6.74%
- COc1cccc(CC(=O)Nc2ccc(-c3csc(C)n3)cc2)c1 — lower, 7.07%
- CCOC(=O)C(=CNNc1ccsc1C(=O)OC)C(=O)OCC — lower, 8.45%
- Cc1ccccc1OCC(O)CN1CCN(c2ccccn2)CC1 (configuration not stated) — lower, 15.9%
- Cc1cccc(C)c1OCC(O)CN1CCCCC1 (configuration not stated) — lower, 10.2%
- CCCCCCCC(=O)OC(CN1CCCCCC1)CN1CCCC1=O (configuration not stated) — lower, 4.3%
- CC(C)(C)n1nnnc1C(c1ccc(F)cc1)N1CCN(Cc2ccc3c(c2)OCO3)CC1 (configuration not stated) — lower, 16.3%
- Cc1cc(C)c2[nH]c(=O)c(C(c3nnnn3Cc3ccc4c(c3)OCO4)N3CCCC3)cc2c1 (configuration not stated) — lower, -5.25%
- CCC1=NN2C(=N)/C(=C/c3cc(C)n(-c4ccccc4)c3C)C(=O)N=C2S1 — lower, -8.4%
- N#CNC1=NCN(CCc2ccccc2)CN1 — lower, -32.6%
- CCCN1CNC(=S)N(CCc2ccccc2)C1 — lower, 1.62%
- COCCNC(=O)CCCn1c(=O)c2ccccc2n(Cc2cccc([N+](=O)[O-])c2)c1=O — lower, -6.2%
- CCCCNC(=O)CCn1c(=S)[nH]c2cc3c(cc2c1=O)OCO3 — higher, 55%
- Cc1ccc(-c2c[n+](=O)c3c(n2[O-])CCC3)cc1 — lower, 17.5%
- Cc1ccc(NS(=O)(=O)c2ccc(N/N=C/c3ccccc3OCC(=O)O)c([N+](=O)[O-])c2)c(C)c1 — lower, -8.85%
- CC(C)Sc1nnc([C@H](Cc2ccccc2)NC(=O)OC(C)(C)C)o1 — lower, 11.1%
- C[C@H](NC(=O)OC(C)(C)C)c1nnc(SCC(N)=O)o1 — lower, 26.6%
- CC(C)C(=O)N1CCC2(CC1)Oc1ccc(F)cc1C(=O)C21CC(c2ccccc2)=NO1 (configuration not stated) — lower, 19.9%
- CCOC(=O)c1ccccc1NS(=O)(=O)c1ccc(OC)cc1 — lower, 9.25%
- CCOC(=O)c1c(-c2ccc(C)cc2)csc1/N=C(\C)C1=C(O)c2ccccc2C1=O — lower, 3.26%
- O=C(Nc1ccc(N2CCN(C(=O)c3ccccc3)CC2)c(Cl)c1)c1ncn[nH]1 — higher, 37.5%
- COCCn1c(SCC(=O)Nc2cc(OC)ccc2OC)nc2c(c1=O)SC(C)C2 (configuration not stated) — lower, -5.89%
- CC(=O)Nc1ccc(/C=C/C(=O)c2ccccc2)cc1 — lower, -42%
- CN(C)c1cc(-c2ccc(F)cc2)oc(=O)c1Cl — lower, 12.7%
- CNC(=S)NNC(=O)c1oc2nc(-c3ccccc3)cc(-c3ccco3)c2c1N — lower, -27.7%
- CN(C)C(=O)c1coc2nc3ccccc3nc12 — lower, 20.5%
- Cc1ccsc1/C=N/Nc1ccc(Cl)nn1 — higher, 65.5%
- CCN1/C(=C/C(=S)Nc2ccccc2)Sc2ccccc21 — lower, -10.3%
- CCC(=O)/C=C1\Sc2ccccc2N1CC — lower, 14.1%
- O=C(Nc1cccc(S(=O)(=O)NC2=NCCC2)c1)C1CCCCC1 — lower, 3.64%
- CC(C)(C)NC(=O)/C(=C/c1cccnc1)NC(=O)c1ccco1 — lower, 12.6%
- Cc1nnsc1C(=O)N/N=C/c1ccccc1Cl — lower, -17.2%
- COc1ccc(/C=N/NS(=O)(=O)c2ccc(NC(C)=O)cc2)cc1 — lower, 1.32%
- CN(C)S(=O)(=O)c1ccc(NC(=O)COC(=O)Cn2[nH]c(=O)c3ccccc3c2=O)cc1 — lower, 0.58%
- Cc1cccc2c1-c1sc(C(=O)NCCCN3CCc4ccccc4C3)cc1CO2 — higher, 35.6%
- Cc1ccc(SCC(=O)Nc2ncc(C)s2)cc1 — lower, 4.03%
- Cc1cnc(NC(=O)CSc2nnc(C)s2)s1 — lower, 22.4%
- FC(F)(F)Oc1ccc(-c2cn3cccnc3n2)cc1 — lower, 2.48%
- CCOC(=O)c1nnn2c3ccccc3c(=O)n(C)c12 — lower, 8.91%
- Cc1ccc(-c2cc(C(=O)NN)n[nH]2)o1 — lower, 2.15%
- CC(=O)c1sc(NC(=O)c2ccc(C)cc2)nc1C — lower, -2.78%
- Cc1ccc(C(=O)Nc2nnc(-c3cccs3)s2)cc1C — higher, 48.9%
- Cn1c2c(c(=O)n(C)c1=O)C(c1cccc(F)c1)C(C#N)=C(N)O2 (configuration not stated) — lower, 6.57%
- CCc1nc2sc3c(Cl)ncnc3c2c2c1CCCC2 — lower, -17.1%
- COc1ccc(CCNC(=O)C(Sc2ccccn2)c2ccccc2)cc1OC (configuration not stated) — lower, 6.29%
- CCOC(=O)CN(Cc1ccc(OC)c(OC)c1)S(=O)(=O)c1ccc(OC)cc1 — lower, -1.05%
- CC(C)(C)c1cc(C(=O)NN)n(Cc2ccc(Cl)cc2Cl)n1 — lower, -7.9%
- Cc1c([N+](=O)[O-])c(N)nn1C — lower, 4.08%
- N#CCC(=O)N/N=C/c1cn(Cc2ccc3ccccc3c2)c2ccccc12 — lower, 1.95%
- NS(=O)(=O)c1cccnc1Nc1cccc(Cl)c1 — lower, 5.4%
- CC(C)n1cnc2c(Nc3cccc(Cl)c3)nc(N(CCO)CCCO)nc21 — higher, 61.8%
- CCOC(=O)C1CCN(C(=O)Nc2cccc(OC)c2)CC1 — lower, 6.27%
- CSc1nc(C)nc(C2CC2)c1C#N — lower, 15.9%
- COc1ccc(N2CCN(c3ccc([N+](=O)[O-])nc3)CC2)cc1 — lower, 10.8%
- CC(=O)NC(Cc1ccccc1)C(=O)NC1CCN(c2ncccc2[N+](=O)[O-])CC1 (configuration not stated) — lower, 19.6%
- CC1(C)CC(CNCCC(c2ccc(F)cc2)c2ccco2)CCO1 (configuration not stated) — lower, 10.6%
- C=CCn1c(SCn2nnc3ccccc3c2=O)nnc1-c1ccc(Cl)cc1 — lower, 17.8%
- C=CCn1cc(-c2cccc(C(F)(F)F)c2)cc(C#N)c1=O — lower, 5.76%
- O=C(Cc1ccccc1)Nc1c(Cl)ccc2nsnc12 — lower, -1.48%
- O=C(c1ccc(F)cc1)C1CCN(Cc2cn[nH]c2-c2ccccc2)CC1 — lower, 15.6%

In the case of `CC(C)Cn1c(CN(Cc2ccccc2)Cc2ccccc2)nc2c1c(=O)n(C)c(=O)n2C`, the inhibition is reported as 95% (active).
In the case of `COC(=O)c1c(C)[nH]c(C(=O)/C=C/c2ccc(Cl)cc2)c1C`, the inhibition is reported as 85% (active).
For `CCCN(CCC)c1ccc(C(O)c2nnc(-c3ccccc3)o2)cc1` (configuration not stated), the inhibition was 91.7% (active).
For `CCOC(=O)c1sc(=S)n2c1[nH]c(=O)c1ccc(C(=O)OC)cc12`, the inhibition was 90.7% (active).
In the case of `Cc1ccc(OCC(O)CN2CCN(CC(O)COc3ccc(C)cc3Cl)CC2)c(Cl)c1` (configuration not stated), the inhibition is reported as 93.5% (active).
For `Fc1ccccc1C(c1nnnn1Cc1ccc2c(c1)OCO2)N1CCN(Cc2ccccc2)CC1` (configuration not stated), the inhibition was 97.9% (active).
For `c1ccc(CCN2CN=C(Nc3nc4ccccc4o3)NC2)cc1`, the inhibition was 94.3% (active).
In the case of `CCCCNC(=O)CCn1c(=O)c2ccccc2n(Cc2cc(C)ccc2C)c1=O`, the inhibition is reported as 86.5% (active).
For `C[C@@H](NC(=O)OC(C)(C)C)c1nnc(S(=O)(=O)Cc2ccccc2)o1`, the inhibition was 86.2% (active).
With `CCOC(=O)C1=C(c2ccc(OC)cc2)C(=O)c2ccccc2C1=O` the inhibition was 102% (active).
In the case of `CCN1/C(=C\c2ccc3ccccc3[n+]2CC)Sc2cc(C)ccc21`, the inhibition is reported as 87.5% (active).
With `CCN1/C(=C/c2ccc3ccc(C)cc3[n+]2CC)Sc2ccccc21` the inhibition was 73% (active).
In the case of `Cc1cnc(NC(=O)CSc2c(Cl)cccc2Cl)s1`, the inhibition is reported as 74.4% (active).
In the case of `N#Cc1ccc(C(=O)Nc2nc(-c3cccs3)c(C(=O)C(F)(F)F)s2)cc1`, the inhibition is reported as 74.7% (active).
With `COc1ccc(C(CCN(Cc2ccc(OC)c(OC)c2)C(=O)CCl)c2ccccc2)cc1` (configuration not stated) the inhibition was 106% (active).
With `OCCCNc1nccc(-c2cc(Nc3cccc(Cl)c3)ncn2)n1` the inhibition was 103% (active).
In the case of `COc1ccc(-c2cc(C3CCN(c4ncccc4[N+](=O)[O-])CC3)[nH]n2)cc1`, the inhibition is reported as 75.9% (active).
In the case of `C=CCn1c(-c2ccc(Cl)cc2)ccc(C#N)c1=O`, the inhibition is reported as 82.2% (active).

Source: PubChem BioAssay AID2732 (Emory University Molecular Libraries Screening Center, 2010)
